The campaign covered roughly 86,000 compounds. About 1,400 (1.6%) were called active. No stated cut-off is given here; in the data, active means inhibition above about 50%; inactive means the rest. For the sample, actives were picked, then their nearest neighbours and some compounds at random.
These molecules were tested against Estrogen receptor (Homo sapiens) (UniProt P03372) (assay: ERα–SRC-1 coactivator interaction inhibitors, primary screen, biochemical, TR-FRET, ERα LBD, estradiol-bound (AID 629;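 further: 0% = receptor plus peptide control and 100% = peptide only without receptor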)). Conditions: TR-FRET ER-alpha LBD / SRC-1 peptide, at 25.6 µM, stronger effect = higher value.
Sequence of Estrogen receptor (Homo sapiens) (P03372 whole entry, looked up, the tested form may be a part): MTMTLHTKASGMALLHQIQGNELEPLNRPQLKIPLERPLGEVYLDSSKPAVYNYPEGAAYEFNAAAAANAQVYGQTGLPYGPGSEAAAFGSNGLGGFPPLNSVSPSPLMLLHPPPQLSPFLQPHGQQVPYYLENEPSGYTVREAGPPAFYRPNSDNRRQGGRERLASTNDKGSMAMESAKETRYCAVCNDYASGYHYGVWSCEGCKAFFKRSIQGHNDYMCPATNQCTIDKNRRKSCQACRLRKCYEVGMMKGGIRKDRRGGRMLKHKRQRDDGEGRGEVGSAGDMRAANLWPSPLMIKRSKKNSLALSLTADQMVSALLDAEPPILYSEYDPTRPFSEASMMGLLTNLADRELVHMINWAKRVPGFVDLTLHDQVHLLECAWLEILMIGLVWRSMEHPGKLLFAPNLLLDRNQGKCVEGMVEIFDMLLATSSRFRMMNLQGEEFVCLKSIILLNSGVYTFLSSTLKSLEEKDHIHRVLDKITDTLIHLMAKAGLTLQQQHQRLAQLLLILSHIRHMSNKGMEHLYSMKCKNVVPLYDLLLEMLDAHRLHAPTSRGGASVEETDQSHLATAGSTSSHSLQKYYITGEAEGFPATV

Structure (SMILES) | inhibition
Cc1cc(NC(=O)CCC(=O)N(CC(=O)NCC2CCCO2)c2ccccc2C)no1 (centres undefined) | 26% (inactive)
Cc1cccc(NC(=O)Cn2cc(C(=O)c3ccco3)c3ccccc32)c1 | 52.3% (active)
O=c1/c(=C/c2ccc(CNS(=O)(=O)c3ccccc3)o2)sc2n1CCN=2 | 51.2% [fluorescence artefact?] (active)
c1ccc(-c2nc(NCc3ccco3)c3ccccc3n2)cc1 | 2.5% (inactive)
CC(=O)Nc1ccc(S(=O)(=O)Nc2cccc(NC(=O)C(C)(C)C)c2)cc1 | -5.55% (inactive)
O=C(Nc1ccc2nc3n(c(=O)c2c1)CCCCC3)c1ccccc1Cl | 1.87% (inactive)
O=C(Cn1cc(C(=O)c2cccs2)c2ccccc21)NCc1cccs1 | 4.67% (inactive)
CCSc1ccccc1C(=O)NCc1ccc(OC)cc1 | -6.6% (inactive)
Cc1nc(C)c(C(=O)Nc2ccc(C)c(F)c2)o1 | 13.3% (inactive)
O=C1CCCc2nn(-c3ccccc3)nc21 | -5.5% (inactive)
Cc1cc(C)c2cc(CN(Cc3nnnn3Cc3ccc(F)cc3)C3CCCC3)c(=O)[nH]c2c1 | 7.55% (inactive)
O=C(COC(=O)c1ccc(S(=O)(=O)N2CCc3ccccc3C2)cc1)NC(=O)NCc1ccco1 | 10.1% (inactive)
O=C(CN1CCN(S(=O)(=O)c2ccc(F)cc2)CC1)Nc1ccccc1F | 64.5% [fluorescence artefact?] (active)
Cc1ccc(/C=N/NC(=O)C2=NNC(c3ccccc3)(c3ccccc3)C2)c(O)c1 | 21.9% (inactive)
N#CCSc1nc2ccccc2c(=O)n1-c1ccccc1 | 1.7% (inactive)
COc1ccc(-c2nnc(SCC(=O)c3ccco3)n2-c2ccccc2)cc1 | 11% (inactive)
COc1ccc(C(=O)N2CC3(C)CC2CC(C)(C)C3)cc1OC (centres undefined) | -3.82% (inactive)
Cc1cccc(N2CCN(C(c3ccc(N(C)C)cc3)c3nnnn3C(C)(C)C)CC2)c1C (centres undefined) | 1.11% (inactive)
COc1nc(NC2CCCCC2)nc(N2CCCCCC2)n1 | 6.7% (inactive)
COc1cc2c(cc1NC(=O)CN1CCN(S(=O)(=O)c3ccc(F)cc3)CC1)oc1ccccc12 | 14.2% (inactive)
CCc1nc(N2CCN(c3nc(C)cc(C)n3)CC2)c2oc3ccccc3c2n1 | 49.1% (inactive)
COC(=O)C1=C(Nc2ccc(C)cc2)C=C(C)C(C(=O)OC)C1c1ccc(F)cc1 (centres undefined) | -7.97% (inactive)
CCOC(=O)N1CCN(C(=O)c2nn(-c3ccc(C)cc3)c(=O)c3c2c2ccccc2n3C)CC1 | 58.7% [fluorescence artefact?] (active)

Structure (SMILES) | inhibition
COc1ccccc1NC(=O)/C=C/C(N)=O | 13% (inactive)
CC(=O)C1=C(C)NC(=O)NC1c1cc(Br)ccc1OCC#N (centres undefined) | -10.9% (inactive)
O=C(NCc1ccccn1)c1cc2ccccc2oc1=O | -3.07% (inactive)
O=C(OCC#CCSc1nnc(-c2ccncc2)o1)c1sc2ccccc2c1Cl | -0.24% (inactive)
Brc1ccc(-c2nnc(-c3ccccc3)o2)o1 | 12.2% (inactive)
Cc1ccc(OCC(=O)Nc2ccc(-c3nnc(-c4ccco4)o3)cc2)cc1 | 63.7% [fluorescence artefact?] (active)
O=C(Nc1ccc2oc(-c3ccc4ccccc4c3)nc2c1)c1cccs1 | 55% (active)
CCOc1cc(N2CCOCC2)c(OCC)cc1NC(=O)COC(=O)[C@H](Cc1c[nH]c2ccccc12)NC(C)=O | -11.8% (inactive)
COc1ccc(Cc2nnc(NC(=O)Cc3cccs3)s2)cc1 | 97.3% [fluorescence artefact?] (active)
COc1ccc(OC)c(NC(=O)c2cnn(-c3ccccc3Cl)c2NC(=O)c2ccco2)c1 | -3.16% (inactive)
CCOc1ccc2cc(C#N)c(SCC(=O)OC)nc2c1 | 17.3% (inactive)
Cc1nc(-c2ccc(NC(=O)c3cccs3)cc2)cs1 | -16.8% (inactive)
CC(C)n1c(-c2cccs2)nc2ccccc21 | -8.49% (inactive)
COC(=O)c1cc(NC2c3ccccc3C(=O)N2c2ccc(Cl)cn2)cc(C(=O)OC)c1 (centres undefined) | 66.6% (active)
CCOC(=O)N1CCN(C(c2cccnc2)c2ccc3cccnc3c2O)CC1 (centres undefined) | 53.3% [fluorescence artefact?] (active)
COc1ccc(CC(=O)Nc2ccc(-c3nnc(-c4ccc(C)cc4)o3)cc2)cc1 | 8.24% (inactive)
CC(=O)c1cccc(NC(=O)Nc2ccc(C)cc2)c1 | 4.59% (inactive)
CCN1C(=O)/C(=C2/Sc3ccc(OC)cc3N2C)SC1=Nc1ccc(C)cc1 | 18.8% (inactive)
CCOc1nc(-c2ccc(OC)cc2)ccc1-c1noc(-c2cc(OC)c(OC)c(OC)c2)n1 | 9.34% (inactive)
CCOC(=O)c1ccccc1NS(=O)(=O)c1ccc(OC)cc1 | -11.3% (inactive)
CCN(CC)C(=O)CN(c1cccc(OC)c1)S(=O)(=O)c1ccc(C)cc1 | 0.16% (inactive)
CCOC(=O)C1=C(CSc2nnnn2C)N(C)C(=O)NC1c1ccccc1 (centres undefined) | -4.78% (inactive)
CCc1ccccc1NC1c2ccccc2C(=O)N1c1cccnc1 (centres undefined) | -8.02% (inactive)

Structure (SMILES) | inhibition
COc1ccc(-c2ccc(-c3noc(-c4ccncc4)n3)c(OC)n2)cc1 | 59.7% (active)
COc1ccc(-c2noc(-c3ccc(C)cc3)n2)cc1 | -13.3% (inactive)
O=S(=O)(NCCNS(=O)(=O)c1ccccc1)c1ccccc1 | -4.42% (inactive)
CCCCOc1ccc(C(=O)NCc2ccncc2)cc1 | 1.95% (inactive)
COC(=O)C1=C(C(=O)OC)C2(OC1c1ccc(Br)cc1)C(=O)c1ccccc1C2=O (centres undefined) | -2.52% (inactive)
CCOC(=O)N1CCN(C(=O)c2cc3c(ccc4ccccc43)oc2=O)CC1 | -9.07% (inactive)
COc1ccc(C)c2sc(=NC(=O)c3ccc(C#N)cc3)n(C)c12 | 79.7% [fluorescence artefact?] (active)
O=C(/C=C/NNC(=O)c1cccc(Br)c1)c1ccccc1 | -3.8% (inactive)
CCOC(=O)/C(C#N)=C\c1c(C)cc(C)c(COC(C)=O)c1C | -6.55% (inactive)
COc1cc(-c2nc(-c3ccncc3)no2)cc(OC)c1OC | -8.51% (inactive)
O=C(Nc1ccccc1)Nc1ccccc1C(=O)NCc1ccco1 | -4.11% (inactive)
Cc1cc(=O)oc2cc(OCC3CC(c4ccccc4Cl)=NO3)ccc12 (centres undefined) | 3.5% (inactive)
CC(C)(C)C(=O)Cn1c(NCCO)nc2ccccc21 | -7.55% (inactive)
COc1ccccc1NC(=O)CN1CCN(S(=O)(=O)c2ccc(Br)cc2)CC1 | 39.3% (inactive)
COC(=O)/C(NC(C)=O)=C(\C)c1ccc(Cl)cc1 | -8.11% (inactive)
Cn1c(=NC(=O)C2CC2)sc2cc(F)cc(F)c21 | -0.62% (inactive)
COc1ccc(Cc2nnc(NS(=O)(=O)Cc3ccccc3)s2)cc1 | -16.5% (inactive)
O=C(CN1CCN(S(=O)(=O)/C=C/c2ccccc2)CC1)NC(=O)NCc1ccco1 | 55% [fluorescence artefact?] (active)
CC(C)(C)c1cc(=O)n2c(nc3ccccc32)[nH]1 | 11.3% (inactive)
CC(Sc1nc2ccccc2c(=O)n1Cc1ccco1)C(=O)c1ccccc1 (centres undefined) | 4.97% (inactive)
CCCc1ccc(-c2csc(NC(=O)Cc3cccs3)n2)cc1 | 7.36% (inactive)
COc1ccc(CNC(=O)c2cc3c(=O)n4ccccc4nc3n(CC3CCCO3)c2=N)cc1 (centres undefined) | 3.23% (inactive)
COc1ccc(-n2nnnc2SCC(=O)Nc2ccccc2)cc1 | -12.4% (inactive)

Structure (SMILES) | inhibition
Cc1cccc(-c2noc(-c3ccc(F)cc3)n2)c1 | -21.4% (inactive)
COc1ccc(S(=O)(=O)N/N=C\c2ccc(OC)c(COc3ccc(C)cc3[N+](=O)[O-])c2)cc1 | 17.7% (inactive)
O=C(Cc1cccc2ccccc12)Nc1ccc2oc(-c3ccccc3)nc2c1 | -1.24% (inactive)
O=C(NCc1ccccn1)c1ccc2nc(-c3ccco3)c(-c3ccco3)nc2c1 | 88% [fluorescence artefact?] (active)
C=C(C)CNC(=S)/N=c1\scc(C)n1CC | 64.7% [fluorescence artefact?] (active)
Cc1ccc(Cn2c(C)nc3c(c2=O)c2nc4ccccc4nc2n3Cc2ccco2)cc1 | 45.1% (inactive)
CC(C)(C)c1ccc(C(=O)NCC(=O)OCN2C(=O)c3ccccc3C2=O)cc1 | 0.65% (inactive)
O=C(NCc1ccccc1)[C@@H]1CSC2c3ccccc3C(=O)N21 (some centres undefined) | 6.25% (inactive)
O=C(Cc1ccccc1)Nc1c(C(=O)N2CCCCCC2)cnn1-c1ccccc1 | -5.17% (inactive)
CCN(CC)C(=O)CSc1nc2ccccc2o1 | -2.4% (inactive)
Cc1nc2ccc(C(=O)N3CCN(c4ccccc4)CC3)cc2s1 | -14.9% (inactive)
Cc1ccc(NC(=O)CSCC(=O)N2CCOCC2)cc1 | -2.74% (inactive)
Cc1ccc(C(=O)COc2cccc(NC(=O)c3ccco3)c2)cc1 | 6.84% (inactive)
O=c1c2ccccc2nc(CSc2nnnn2-c2ccccc2)n1-c1ccccc1 | 70% [fluorescence artefact?] (active)
O=C(Nc1nc(-c2ccc3c(c2)OCO3)cs1)c1ccncc1 | 58% [fluorescence artefact?] (active)
O=S(=O)(Cc1cc(Sc2ccccc2)nc(-c2ccccc2)n1)c1ccccc1 | -0.05% (inactive)
COc1ccc(C(=O)Cc2cnn(-c3ccccc3)c2)c(O)c1 | -7.1% (inactive)
CCOc1ccccc1C(=O)NC1CC2CCCC(C1)N2Cc1ccccc1 (centres undefined) | 1.91% (inactive)
O=C(c1cc2c(s1)CCC2)N1CCN(c2ccccc2)CC1 | 67.9% [fluorescence artefact?] (active)
COc1ccc(C)cc1S(=O)(=O)NCCc1ccccc1 | 8.31% (inactive)

Reference: PubChem BioAssay AID629 (Emory University Molecular Libraries Screening Center, 2007)
